Assay outcomes: PubChem BioAssay, University of Kansas High Throughput Screening Laboratory
mHTT-CaM PPI inh – mHTT-calmodulin interaction abrogation; AlphaScreen His-mHTT/GST-CaM binding, luminescence; inhibition, % at 15 µM; 190,000 tested, 3.6% active; AID 1671202
Target sequence (P42858 whole entry, looked up, change not shown): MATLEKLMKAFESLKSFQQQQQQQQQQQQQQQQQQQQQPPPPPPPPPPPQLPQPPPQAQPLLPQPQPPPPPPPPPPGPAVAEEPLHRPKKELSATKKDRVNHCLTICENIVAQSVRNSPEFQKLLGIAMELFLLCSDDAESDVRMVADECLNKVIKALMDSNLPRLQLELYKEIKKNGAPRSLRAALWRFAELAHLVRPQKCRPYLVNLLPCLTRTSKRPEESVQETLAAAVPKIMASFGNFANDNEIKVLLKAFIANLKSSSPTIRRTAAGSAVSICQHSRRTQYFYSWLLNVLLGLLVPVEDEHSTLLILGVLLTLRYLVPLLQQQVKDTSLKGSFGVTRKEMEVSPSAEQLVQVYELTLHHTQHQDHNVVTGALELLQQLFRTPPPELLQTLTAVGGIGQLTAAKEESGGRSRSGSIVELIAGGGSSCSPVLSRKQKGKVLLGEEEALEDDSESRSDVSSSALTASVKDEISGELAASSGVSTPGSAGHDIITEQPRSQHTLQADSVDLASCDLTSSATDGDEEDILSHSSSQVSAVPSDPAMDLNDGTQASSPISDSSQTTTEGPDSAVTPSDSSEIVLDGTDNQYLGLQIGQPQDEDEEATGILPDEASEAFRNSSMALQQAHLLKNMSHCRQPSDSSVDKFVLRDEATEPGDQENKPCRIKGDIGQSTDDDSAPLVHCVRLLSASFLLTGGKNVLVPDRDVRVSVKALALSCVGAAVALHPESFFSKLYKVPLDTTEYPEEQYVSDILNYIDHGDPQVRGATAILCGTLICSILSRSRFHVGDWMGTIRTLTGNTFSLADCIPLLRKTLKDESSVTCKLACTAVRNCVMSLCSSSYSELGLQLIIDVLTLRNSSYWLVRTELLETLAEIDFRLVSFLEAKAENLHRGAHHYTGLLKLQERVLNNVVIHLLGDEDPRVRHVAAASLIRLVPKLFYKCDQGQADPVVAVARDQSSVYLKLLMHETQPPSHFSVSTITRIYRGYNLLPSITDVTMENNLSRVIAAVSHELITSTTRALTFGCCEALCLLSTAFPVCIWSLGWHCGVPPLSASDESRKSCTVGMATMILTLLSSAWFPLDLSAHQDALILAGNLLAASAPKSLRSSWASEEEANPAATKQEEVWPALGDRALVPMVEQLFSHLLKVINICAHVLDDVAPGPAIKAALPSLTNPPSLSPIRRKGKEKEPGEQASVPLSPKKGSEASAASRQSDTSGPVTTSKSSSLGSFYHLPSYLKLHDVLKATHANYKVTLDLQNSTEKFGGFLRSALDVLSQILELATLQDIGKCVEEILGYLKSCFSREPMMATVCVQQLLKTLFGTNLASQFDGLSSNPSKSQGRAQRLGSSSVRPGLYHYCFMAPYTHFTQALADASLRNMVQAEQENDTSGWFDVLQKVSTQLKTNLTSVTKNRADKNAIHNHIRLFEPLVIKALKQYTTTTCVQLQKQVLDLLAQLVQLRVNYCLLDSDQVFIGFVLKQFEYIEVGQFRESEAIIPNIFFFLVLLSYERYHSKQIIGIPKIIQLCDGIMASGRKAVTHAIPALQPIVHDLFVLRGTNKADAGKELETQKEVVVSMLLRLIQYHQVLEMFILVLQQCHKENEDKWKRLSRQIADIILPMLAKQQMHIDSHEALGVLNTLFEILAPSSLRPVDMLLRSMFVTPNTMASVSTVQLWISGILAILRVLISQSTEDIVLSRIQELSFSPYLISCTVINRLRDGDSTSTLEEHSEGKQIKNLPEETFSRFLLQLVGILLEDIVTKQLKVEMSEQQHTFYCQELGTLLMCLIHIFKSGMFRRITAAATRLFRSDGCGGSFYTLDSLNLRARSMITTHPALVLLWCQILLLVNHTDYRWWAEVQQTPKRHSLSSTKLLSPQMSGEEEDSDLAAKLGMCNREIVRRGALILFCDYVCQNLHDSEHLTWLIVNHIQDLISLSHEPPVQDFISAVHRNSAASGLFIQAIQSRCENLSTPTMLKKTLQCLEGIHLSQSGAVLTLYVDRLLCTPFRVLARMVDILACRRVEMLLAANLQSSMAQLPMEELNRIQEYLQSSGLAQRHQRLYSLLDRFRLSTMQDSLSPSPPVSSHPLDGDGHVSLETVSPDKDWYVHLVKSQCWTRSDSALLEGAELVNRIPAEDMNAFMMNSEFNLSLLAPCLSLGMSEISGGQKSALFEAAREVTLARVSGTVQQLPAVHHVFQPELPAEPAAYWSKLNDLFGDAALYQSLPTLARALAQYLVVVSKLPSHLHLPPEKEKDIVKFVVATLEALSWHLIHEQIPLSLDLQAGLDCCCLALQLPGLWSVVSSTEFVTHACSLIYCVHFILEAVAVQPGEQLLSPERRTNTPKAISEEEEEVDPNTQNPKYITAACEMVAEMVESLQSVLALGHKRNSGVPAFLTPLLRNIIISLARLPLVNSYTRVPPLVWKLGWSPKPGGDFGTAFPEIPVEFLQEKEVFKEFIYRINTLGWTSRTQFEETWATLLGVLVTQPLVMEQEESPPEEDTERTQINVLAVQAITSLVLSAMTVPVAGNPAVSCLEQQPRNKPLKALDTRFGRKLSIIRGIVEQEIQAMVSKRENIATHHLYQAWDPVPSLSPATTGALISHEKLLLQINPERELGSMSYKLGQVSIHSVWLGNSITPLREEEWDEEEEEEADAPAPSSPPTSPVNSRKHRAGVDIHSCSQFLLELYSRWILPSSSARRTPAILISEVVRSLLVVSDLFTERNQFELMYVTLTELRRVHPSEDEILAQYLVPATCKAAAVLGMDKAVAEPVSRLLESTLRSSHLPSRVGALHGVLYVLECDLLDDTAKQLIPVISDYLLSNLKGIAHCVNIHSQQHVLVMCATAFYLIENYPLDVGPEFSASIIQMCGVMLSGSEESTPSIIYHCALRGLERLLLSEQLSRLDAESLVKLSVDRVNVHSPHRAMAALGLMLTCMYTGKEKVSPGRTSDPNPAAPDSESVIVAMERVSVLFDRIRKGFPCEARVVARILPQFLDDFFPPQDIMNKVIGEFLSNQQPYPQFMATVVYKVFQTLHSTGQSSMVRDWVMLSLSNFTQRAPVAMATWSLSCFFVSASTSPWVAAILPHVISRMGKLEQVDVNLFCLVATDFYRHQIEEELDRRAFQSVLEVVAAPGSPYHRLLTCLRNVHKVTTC
Pf apPOL inh – Pf-apPOL DNA polymerase inhibition; Recombinant Pf-apPOL, molecular beacon fluorescence, 1.5 h; inhibition, % at 10 µM; 210,000 tested, 0.25% active
Numbers stand for hits; i = inactive; nt = not tested or not shown; + = active, no number. Only a selection was taken, and hits are over-represented in it overall. No stated cut-off is given here; in the data, active means inhibition above about 50%; inactive means the rest.

SMILES	mHTT-CaM PPI inh	Pf apPOL inh
CCCN1C(=O)CCc2cc(NC(=O)c3cccs3)ccc21	i	i
COc1cc(/C=C2/C(=O)N(c3ccccc3)N=C2C)c([N+](=O)[O-])cc1OC	i	i
O=C1C2CC=CCC2C(=O)N1c1ccc(NC2CCCc3ccccc32)c([N+](=O)[O-])c1 (stereo unspecified)	i	i
Cn1ccc2c(N3CCCC3)cc3c(c21)C1CCC3C1 (stereo unspecified)	i	i
CC(C)(C)n1nc2c(c1NC(=O)c1ccc(S(=O)(=O)N3CCCC3)cc1)CS(=O)(=O)C2	i	i
O=C1N(Cc2ccccc2F)c2ccccc2C12OCCCO2	i	i
CCOCC(=O)N1CCCC(c2ccnc(Nc3ccccc3C)n2)C1 (stereo unspecified)	i	i
CCN(CCCNC(=O)C1CC(=O)N(Cc2ccc(OC)cc2)C1)c1cccc(C)c1 (stereo unspecified)	i	i
Cc1ccc(CCNC(=O)CN2N=C(c3ccc(Cl)cc3)CCC2=O)cc1	65	i
CCOc1ccccc1NC(=O)CN(C)S(=O)(=O)c1ccc2[nH]c3c(c2c1)CCCC3	i	i
O=C1OC(/C=C/c2ccc(Cl)cc2)=NC/1=C\c1ccc(F)cc1	i	i
CC1CN(C(=O)C(C)NS(=O)(=O)c2cccc(Cl)c2)CC(C)O1 (stereo unspecified)	i	i
COc1ccc(NC(=O)N2CCc3c(c(COCc4ccc(Cl)cc4)nn3C)C2)cc1	58	i
Cc1cc(C)c(O)c(N=Cc2cccc([N+](=O)[O-])c2O)c1	i	i
CCN(CC)c1ccc(N=Cc2ccc(O)cc2)cc1	86.0	i
O=C(NCCc1ccncc1)c1ccc(-c2ccc(F)c(F)c2)s1	i	i
O=Nc1ccc(NOC(=O)/C=C/c2ccccc2)cc1	73	i
CCC(Cc1ccccc1)NS(=O)(=O)c1ccc(F)c(C(=O)Nc2ccccc2OC)c1 (stereo unspecified)	i	i
CCOC(=O)c1cc(-c2ccnn2S(=O)(=O)c2cccc(C(F)(F)F)c2)on1	nt	81.9
CCc1ccc(C2CC(c3ccccc3Cl)n3nc(N)nc3N2)cc1 (stereo unspecified)	i	i
COc1cccc(NC(=O)N2C(=O)C(=O)c3cc(Br)ccc32)c1	73	i
CCC(=O)Nc1ccc2c(c1)c(=O)n(-c1ccccc1)n2CC(=O)NC1CCCC1	i	i
CN(CC(=O)NCc1ccco1)S(=O)(=O)c1ccc2[nH]c3c(c2c1)CCCC3	i	i
COc1ccc(C(=O)CC2(O)C(=O)N(Cc3ccc(Cl)cc3)c3ccccc32)cc1[N+](=O)[O-] (stereo unspecified)	100	i
CCCNC(=O)c1cnn2c(C)c(Cc3ccc(F)cc3)c(C)nc12	i	i
SMILES	mHTT-CaM PPI inh	Pf apPOL inh
CCSc1ccccc1C(=O)Nc1cccc2ccc(-n3ccnc3)nc12	82	i
Cc1ccc(N=C2C(=O)N(CN3CCOCC3)c3ccccc32)cc1C	58.0	i
CC(C(=O)N1CCCc2c1c(=O)oc1ccc(O)cc21)N1CCCCCC1 (stereo unspecified)	i	i
COc1cc(C=Nc2ccc(C)c(C)c2)ccc1O	i	i
CC1CCC2(CC1)SCC(=O)N2c1ccc(Br)cc1 (stereo unspecified)	i	i
O=C(c1ccc(F)c(F)c1)N1CCC(Nc2cccnc2)C1 (stereo unspecified)	i	i
O=C(Cc1cccc(F)c1)N1CCC(n2nc(-c3ccsc3)ccc2=O)CC1	i	i
COc1ccc(-c2nc3cccnc3n2C2CCN(C(=O)c3cccs3)C2)cc1 (stereo unspecified)	i	i
CCCNc1cc(N2CCCC(CCC(=O)Nc3ccc4c(c3)OCO4)C2)ncn1 (stereo unspecified)	51	i
CC(C)c1ccc(S(=O)(=O)N=C2C=CC(=O)C=C2)cc1	86	i
O=C(C1Cc2cc(C(F)(F)F)ccc2N2CCSCC12)N1CCOCC1 (stereo unspecified)	83	i
COCCNC(=O)N1CC(c2nc(C3CC3)no2)C1	i	i
Cc1cc(C)cc(NC(=O)N2CCC3(CC2)Nc2cc(F)ccc2-n2cccc23)c1	71	i
CC1=CC(=O)C(C(C)C)=C/C1=N\OC(=O)c1cccs1	+	i
CC(C)(C)c1ccc(Cn2c(N)nc3ccccc32)cc1	88.7	i
O=[N+]([O-])c1ccccc1N1CCN(S(=O)(=O)Cc2ccccc2)CC1	i	i
O=C(Nc1ccc2c(c1)Cc1ccccc1-2)c1nc(-c2cnccn2)no1	i	i
N#Cc1cccc(C(=O)Cc2cccc(Oc3ccccc3)c2)c1	nt	56
CCC(=O)Nc1cccc(NC(=O)c2cccc(OC(C)C)c2)c1	i	i
O=C(Nc1ccc2c(c1)CCC2)C1CCc2nc(N3CCOCC3)ncc2C1 (stereo unspecified)	i	i
O=C(Nc1cccc(Cl)c1)N1CCC2(CC1)Nc1cc(F)ccc1-n1cccc12	94	i
O=C1C(N2CCOCC2)=CC(=NS(=O)(=O)c2ccc(Cl)cc2)c2ccccc21	64	i
O=C(NCCc1ccccc1)c1csc(NS(=O)(=O)c2ccccc2)n1	i	i
Cc1noc(C2(NC(=O)C3CCCCC3)CCCCC2)n1	i	i
COc1ccc(Nc2cc(C)c3cc(C)ccc3n2)cc1	56	i
SMILES	mHTT-CaM PPI inh	Pf apPOL inh
Cc1ccc(-c2ccc(N)cc2)o1	55.1	i
N[C@@H](Cc1ccc(O)c(O)c1)C(=O)O	nt	i
Cc1ccc(CN2C(=O)c3ccccc3C2C(=O)NCCCN2CCCCC2C)cc1 (stereo unspecified)	i	i
Cc1ccc(C2=NC(=C(Cl)Cl)C(=O)N2)cc1	100	i
CN(C)c1ccc(CNC(=O)c2cn3cc(Cl)ccc3n2)cc1	i	i
CCOc1ccccc1NC(=O)c1c(NC(=O)C(F)(F)F)sc2c1CCCCC2	i	i
O=C1NC(=S)N/C1=C/c1ccc(-c2ccc3c(c2)C(=O)NC3=O)o1	54.9	nt
O=[N+]([O-])C(/C=C(\Cl)[N+](=O)[O-])=C1N(c2ccccc2)CCN1c1ccccc1	i	i
CCOC(=O)C(C)Oc1ccc2oc(=O)cc(-c3cc4ccccc4o3)c2c1 (stereo unspecified)	i	i
CCCNC1=C(N(C(C)=O)c2cccc(F)c2)C(=O)c2ccccc2C1=O	i	i
CCN(CC)CCN1C(=O)C(=O)C(=C(O)c2ccc(F)cc2)C1c1ccco1 (stereo unspecified)	i	i
Clc1nc(NCc2ccco2)nc(Oc2ccccc2)n1	53	i
COc1ccc(Oc2c(C)oc3c4c(ccc3c2=O)OCN(CC2CCCO2)C4)cc1 (stereo unspecified)	i	i
CCOC(=O)C(C)Oc1ccc2c(c1)OC(=Cc1ccc(OC)c(OC)c1OC)C2=O (stereo unspecified)	i	i
Cc1ccc(C)c(CN2C(=O)NC3(CCN(C(=O)c4ccc5c(c4)OCO5)CC3)C2=O)c1	i	i
COc1cccc(C=CC(=O)c2ccco2)c1	i	i
COc1ccccc1C(NC(C)=O)c1cc([N+](=O)[O-])c2cccnc2c1O (stereo unspecified)	100	i
Cc1cc(C)c(S(=O)(=O)Nc2ncccc2C)c(C)c1	i	100
Cc1ccccc1NCC(O)Cn1c(C)c(C)c2ccccc21 (stereo unspecified)	96	i
